# Inconclusive results are not listed. Entries that show only a call come without a potency. Active and inactive are the calls of the source. Unless noted, the call rests on the fitted dose curve.
# Experiments:
# [1] = NS1 protein of Zika virus - qHTS assay to identify small molecule inhibitors in human HEK 293 cells (AID 1347053; active means well fitted inhibition curve with a large enough effect; further: nearly all actives have a fitted effect of over 55% in size)
# In short: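 HEK 293 cells, seeded 20 h at 37 C, were pretreated with compound 1 h, then infected with ZIKV MR766 (MOI = 0.5) for 24 h. NS1 was read by TR-FRET with two anti-NS1 antibodies, normalized to uninfected and infected wells.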
# [2] = qHTS for Inhibitors of the Functional Ribonucleoprotein Complex (vRNP) of Lassa (LASV) Arenavirus: LASV Primary Screen - GLuc reporter signal (AID 1347082; calls by dose curve; tested in HEK293 reporter line; further: nearly all actives have a fitted effect of over 60% in size)
# [3] = qHTS for Inhibitors of the Functional Ribonucleoprotein Complex (vRNP) of Lassa (LASV) Arenavirus: Viability assay - alamar blue signal for LASV Primary Screen (AID 1347083; calls by dose curve; tested in HEK293 reporter line; further: nearly all actives have a fitted effect of over 80% in size)
# [4] = qHTS for Inhibitors of the Functional Ribonucleoprotein Complex (vRNP) of Lymphocytic Choriomeningitis Arenaviruses (LCMV): Viability assay - alamar blue signal for LCMV Primary Screen (AID 1347085; calls by dose curve; tested in HEK293 reporter line; further: nearly all actives have a fitted effect of over 80% in size)
# [5] = molecular target: Nucleoprotein (Lymphocytic choriomeningitis virus (strain Armstrong)) (UniProt P09992); assay: qHTS for Inhibitors of the Functional Ribonucleoprotein Complex (vRNP) of Lymphocytic Choriomeningitis Arenaviruses (LCMV): LCMV Primary Screen - GLuc reporter signal (AID 1347086); further: nearly all actives have a fitted effect of over 70% in size
# Potency means the concentration at half of the fitted maximal effect.
# Nucleoprotein (Lymphocytic choriomeningitis virus (strain Armstrong)), sequence (P09992 whole entry, looked up): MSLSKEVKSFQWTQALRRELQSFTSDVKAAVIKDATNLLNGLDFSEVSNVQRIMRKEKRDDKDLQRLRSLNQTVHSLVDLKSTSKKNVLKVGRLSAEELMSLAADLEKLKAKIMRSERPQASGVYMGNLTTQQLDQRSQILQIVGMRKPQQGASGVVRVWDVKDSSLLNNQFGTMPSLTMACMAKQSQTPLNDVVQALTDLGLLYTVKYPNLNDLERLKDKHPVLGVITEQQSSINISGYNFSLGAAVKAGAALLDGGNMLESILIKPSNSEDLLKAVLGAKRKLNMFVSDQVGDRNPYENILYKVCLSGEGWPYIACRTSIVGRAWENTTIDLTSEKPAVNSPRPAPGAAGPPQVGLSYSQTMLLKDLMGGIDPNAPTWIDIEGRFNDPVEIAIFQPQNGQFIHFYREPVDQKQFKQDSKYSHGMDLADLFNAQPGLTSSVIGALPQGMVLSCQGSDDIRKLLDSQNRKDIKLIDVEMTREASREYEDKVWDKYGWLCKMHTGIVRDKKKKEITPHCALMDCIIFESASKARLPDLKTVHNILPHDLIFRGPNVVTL
Compound,Potency [1],Potency [2],Potency [3],Potency [4],Potency [5]
CC1=C(C(=O)O)N2C(=O)[C@@H](N)[C@H]2SC1,inactive,inactive,inactive,inactive,inactive
CCC(=O)O[C@@H]1C=C2CCC3C(CCC4(C)C3CC[C@@H]4OC(=O)CC)C2CC1 (some centres not stated),inactive,inactive,inactive,inactive,inactive
O=[N+]([O-])c1c2ccccc2cc2ccccc12,inactive,inactive,inactive,inactive,inactive
Cc1ccc(NC(=O)c2ccc(CN3CCN(C)CC3)cc2)cc1Nc1nc(-c2cccnc2)cs1,,inactive,,,
CC1=C[C@@H]2[C@@H]([C@@H](O)C[C@@]3(C)[C@H]2C[C@@H](C)[C@]3(O)C(=O)CO)[C@@]2(C)Cc3cnn(-c4ccccc4)c3C=C12,,inactive,,,
Cc1ccc(NC(=O)c2cccc(C(C)(C)C#N)c2)cc1Nc1ccc2ncn(C)c(=O)c2c1,,inactive,17.2 µM (active),,
O=C(Nc1ccccc1-c1ccc(Cl)cc1)c1cccnc1Cl,inactive,inactive,inactive,inactive,inactive
O=S(=O)(c1ccc(Cl)cc1)c1ccc(Cl)cc1,inactive,inactive,inactive,inactive,inactive
c1cc(-c2cnn3cc(-c4ccc(OCCN5CCCCC5)cc4)cnc23)ccn1,,34.3 µM (active),17.2 µM (active),,
CCOc1ccc(Nc2nc(-c3c(C)nc4ccccn34)cs2)cc1,,inactive,0.0049 µM (active),,
Fc1cc(Br)ccc1CBr,inactive,inactive,inactive,inactive,inactive
CCCCCC[C@H]1C(=O)O[C@H](C)[C@H](NC(=O)c2cccc(NC=O)c2O)C(=O)O[C@@H](C)[C@@H]1OC(=O)CC(C)C,2.96 µM (active),1.09 µM (active),4.32 µM (active),4.85 µM (active),1.22 µM (active)
C#C[C@]1(O)C=C[C@@H]2[C@@H]3CCC4=CC(=O)CC[C@@H]4[C@H]3CC[C@@]21CC,inactive,inactive,inactive,inactive,inactive
[Cl][In]([Cl])[Cl],,inactive,,,
COC(C)(C)CCCC(C)C/C=C/C(C)=C/C(=O)OC(C)C (configuration not stated),inactive,inactive,inactive,inactive,inactive
CCOP(=O)(NC(C)C)Oc1ccc(SC)c(C)c1 (configuration not stated),inactive,inactive,inactive,inactive,inactive
CC(=O)N(C)C1(c2ccccc2)CCN(CCC[C@]2(c3ccc(Cl)c(Cl)c3)CCCN(C(=O)c3ccccc3)C2)CC1,,inactive,inactive,,
Nc1ccc(Cl)cc1N,inactive,inactive,inactive,inactive,inactive
CCNC(=O)C[C@@H]1N=C(c2ccc(Cl)cc2)c2cc(OC)ccc2-n2c(C)nnc21,inactive,,3.06 µM (active),1.22 µM (active),1.22 µM (active)
CCN(CC)CCCCNc1ncc2cc(-c3cc(OC)cc(OC)c3)c(NC(=O)NC(C)(C)C)nc2n1,,inactive,19.3 µM (active),,
CN(C)CC=CC(=O)Nc1cc2c(Nc3ccc(F)c(Cl)c3)ncnc2cc1O[C@H]1CCOC1,,13.7 µM (active),24.3 µM (active),,
CC(C)C(=O)Nc1ncc(-c2cc(C(F)F)nn2-c2c(Cl)cccc2Cl)s1,,inactive,,,
COc1ccc(C(c2ccc(OC)cc2)C(Cl)(Cl)Cl)cc1,inactive,,,inactive,inactive

Compound,Potency [1],Potency [2],Potency [3],Potency [4],Potency [5]
Cc1c(N)nc([C@H](CC(N)=O)NC[C@@H](N)C(N)=O)nc1C(=O)N[C@H](C(=O)N[C@@H](C)[C@H](O)[C@@H](C)C(=O)N[C@@H](C(=O)NCCc1nc(-c2nc(C(=O)NCCC[S+](C)C)cs2)cs1)[C@@H](C)O)C(O[C@H]1O[C@H](CO)[C@H](O)[C@@H](O)[C@@H]1O[C@H]1O[C@H](CO)[C@@H](O)[C@H](OC(N)=O)[C@H]1O)c1cnc[nH]1 (some centres not stated),2.96 µM (active),inactive,7.69 µM (active),,inactive
COc1cc2c(cc1O)CC[C@@H]1[C@@H]2CC[C@]2(C)[C@@H](O)CC[C@@H]12,,inactive,,,
Nc1cccc2c(N)cccc12,,inactive,,,
C=CCC1=C(C)C(OC(=O)C2C(C=C(C)C)C2(C)C)CC1=O (configuration not stated),inactive,,inactive,,
Cc1cnc(-c2cnc(NCCNc3ccc(C#N)cn3)nc2-c2ccc(Cl)cc2Cl)[nH]1,,inactive,inactive,,
COC[C@H]1OC(=O)c2coc3c2[C@@]1(C)C1=C(C3=O)[C@@H]2CC[C@H](O)[C@@]2(C)C[C@@H]1OC(C)=O,,inactive,,,
CC(C)(C)c1ccc(O)c(O)c1,,inactive,,,
Cc1cccc(-c2[nH]c(C(C)(C)C)nc2-c2ccc3nccnc3c2)n1,,9.68 µM (active),,,
CO[C@H]1CCC(O[C@H]2C[C@H]([C@]3(C)CC[C@]4(C[C@H](O)[C@@H](C)[C@@H]([C@@H](C)C=C(C)C(=O)[C@H](C)C[C@H](C)C(=O)O)O4)O3)O[C@]3(O[C@@H]([C@H]4O[C@@](O)(CO)[C@H](C)C[C@H]4C)C[C@H]3C)[C@H]2C)O[C@H]1C (some centres not stated),0.743 µM (active),inactive,,inactive,inactive
COc1ccc(C(=O)c2c(C)n(CCN3CCOCC3)c3cc(I)ccc23)cc1,inactive,,,inactive,inactive
CC(C)c1ccc2c(c1)c(SC(C)(C)C)c(CC(C)(C)C(=O)O)n2Cc1ccc(Cl)cc1,,12.2 µM (active),12.2 µM (active),,
CC(=O)c1c(C)c2cnc(Nc3ccc(N4CCNCC4)cn3)nc2n(C2CCCC2)c1=O,,inactive,30.6 µM (active),,
COC(=O)c1c(Cl)c(Cl)c(C(=O)OC)c(Cl)c1Cl,,inactive,inactive,,
C[C@@H]1CN(CC(=O)Nc2ccc3c(c2)Cc2cccc(-c4cc(=O)cc(N5CCOCC5)o4)c2S3)C[C@H](C)O1,,inactive,,,
CN(C)CCCN=c1c2ccccc2n(C)c2[nH]c(=O)n(C)c(=O)c12,,inactive,19.3 µM (active),,
CCCCn1c(=O)n(Cc2ccccc2F)c(=O)c2[nH]c(Cc3ccc(NC(C)=O)cc3)nc21,,inactive,,,
Oc1cccc(-c2nc(N3CCOCC3)c3oc4ncccc4c3n2)c1,,0.993 µM (active),0.885 µM (active),1.4 µM (active),1.4 µM (active)
CC(=O)OCCN1C(=O)c2c(C)nc3ccc(S(=O)(=O)N4CCOCC4)cc3c2C1=O,,inactive,inactive,inactive,
COc1ccc(-c2ccc3c(N4CCOCC4)nc(N4C[C@@H](C)O[C@@H](C)C4)nc3n2)cc1CO,,0.344 µM (active),0.243 µM (active),1.09 µM (active),
C[C@@]12O[C@@H](C[C@]1(O)CO)n1c3ccccc3c3c4c(c5c6ccccc6n2c5c31)CNC4=O,,9.68 µM (active),0.432 µM (active),21.7 µM (active),
O=C(NOC[C@H](O)CO)c1ccc(F)c(F)c1Nc1ccc(I)cc1F,,inactive,inactive,inactive,inactive
CCc1c(C)[nH]c2c1C(=O)C(CN1CCOCC1)CC2 (configuration not stated),,inactive,inactive,inactive,inactive
CCc1cc(Nc2nccc(-c3c(-c4ccc(OC)c(C(=O)Nc5c(F)cccc5F)c4)nc4ccccn34)n2)c(OC)cc1N1CCC(N2CCN(S(C)(=O)=O)CC2)CC1,,inactive,inactive,21.7 µM (active),
